Source: PubChem (Center for Chemical Genomics, University of Michigan)
The full list was thinned out, with hits kept by preference.
Dicer inh – inhibitors of Dicer pre-microRNA processing, primary screen, biochemical, cat-ELCCA, chemiluminescence; actives 6% (n = 47,000); z-score at 25 µM; Endoribonuclease Dicer (Homo sapiens), Q9UPY3; cat-ELCCA pre-miR-21 Dicer processing; hits give high values; in the data active means z-score above about 3, passing the limit was not always enough;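 further: plate controls were vehicle for no effect and no enzyme for full effect; higher signal means more uncleaved substrate so more Dicer inhibition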
Starred values were filed as active, the others as inactive.

SMILES | Dicer inh
CSc1ccc(C(Nc2ccccn2)c2ccc3ccc(C)nc3c2O)cc1 (centres undefined) | -0.44
CC(c1ccccc1)N1C(=O)CSC1=S (centres undefined) | -1.5
CCc1ccc(N=C(N)N=C(N)N)cc1 | 0.41
CCCCN(C(C)C)S(=O)(=O)c1ccc(C)cc1 | -0.26
CNC(=S)N/N=C(/N)c1ccccn1 | 4.3*
O=C(Nc1ccc(Cl)cc1)c1nn2c(c1Cl)NC(c1ccco1)CC2C(F)(F)F (centres undefined) | 3.8*
S=c1nc2sc3c(c2c(Nc2ccccc2)[nH]1)CCCC3 | -0.93
C(#Cc1ccc(C#CCN2CCCCC2)cc1)CN1CCCCC1 | -0.81
O=S(=O)(c1ccc2c(c1)Cc1cc(S(=O)(=O)N3CCCCC3)ccc1-2)N1CCCCC1 | -0.07
CS(=O)(=O)c1sc(C#N)c2c1C(=O)CCC2 | 0.08
O=C(O)c1ccc2c(=O)n3c4ccc(Cl)cc4nc3c3ccc(C(=O)O)c1c23 | 0.93
COC(=O)c1cc(Cl)cc(Cl)c1-c1c(Cl)cc(Cl)cc1C(=O)OC | -0.82
Fc1ccc(/C=N/NC(=S)N/N=C/c2ccc(F)cc2)cc1 | 47
c1ccc2c(c1)nc(NCc1ccc3c(c1)OCO3)n2CCN1CCOCC1 | -0.44
CCOc1ccc(S(=O)(=O)N2CCSC2c2cc(OC)ccc2OC)cc1 (centres undefined) | 4.8*
C/C(=N\N=C1\NC(=O)C(CC(=O)O)S1)c1ccc(F)cc1 (centres undefined) | -0.96
Cc1cc2n(n1)C(c1ccccc1O)Nc1ccccc1-2 (centres undefined) | 0.37
Cc1ccc(C(Nc2ccccn2)c2ccc3ccc(C)nc3c2O)cc1 (centres undefined) | -0.45
OCCSc1ccc(Oc2ccc(SCCO)cc2)cc1 | -1.5
O=C1c2cccc3cccc(c23)C(=O)N1c1ccccc1 | 0.9
O=C1c2ccccc2-c2c1c1ccccc1c(=O)n2CC1CC1 | -0.55
CN(C)/C=C(/C(=O)c1ccc(C(F)(F)F)cc1)c1nnnn1-c1ccccc1 | -0.73
COc1cccc(C2Nc3c(C)cccc3-c3cc(C)nn32)c1O (centres undefined) | 4.9*
Cc1cc(N=Cc2ccccc2O)no1 | 4.5*
CC(C)CCC(O)(CCN1CCCCC1)c1ccccc1 (centres undefined) | 2.1
SMILES | Dicer inh
CCOC(=O)Cc1n[nH]c(=O)[nH]c1=O | -0.76
O=S(=O)(c1ccc(Cl)cc1)N1CCc2sccc2C1c1ccc(Cl)cc1 (centres undefined) | -0.14
COc1nc(Nc2ccccc2)nc(OC)n1 | -1.6
Nc1ncn(C(=O)c2ccccc2)n1 | 4.5*
COc1ccc(NC(=O)c2cnn3c2NC(c2ccco2)CC3C(F)(F)F)c(OC)c1 (centres undefined) | 3
O=C(Nc1c(-c2ccccc2)nc2ccccn12)c1ccco1 | 4.9*
Nc1nc(N)c(S(=O)(=O)c2ccccc2)c(N2CCOCC2)n1 | 1.8
CC1CCc2oc3ccc(NS(=O)(=O)c4cccc5cccnc45)cc3c2C1 (centres undefined) | -0.24
Cc1nn(-c2ccccc2)nc1C(=O)Nc1nncs1 | -8.2
COc1cscc1C(=O)NC1(O)C(=O)c2ccccc2C1=O | -6.4
Cc1sc2c(c1C)C(=O)/C(=C\Nc1ccccn1)S(=O)(=O)N2C | 0.25
CCOC(=O)c1sc(SC)c2c1CC(c1ccccc1)CC2=O (centres undefined) | 3.7*
O=C(Nc1csc(C(F)(F)F)c1-c1ccccc1)C(Cl)Cl | 1.1
CN(C)S(=O)(=O)N1CCc2ccccc2C1 | 4.9*
Cn1c(=O)n(C)c2cc(S(=O)(=O)NC3CCCCC3)ccc21 | -0.28
COCCOC(=O)C1=C(C)NC2=C(C(=O)CC(C)(C)C2)C1c1coc2ccccc2c1=O (centres undefined) | -0.44
CCOC(=O)c1c(N)sc2c1CCC2 | -2.8
Cc1ccccc1OCc1nn2c(Cc3ccccc3)nnc2s1 | 1.1
CCc1cccc(CC)c1NC(=S)NCCCC(=O)O | -0.3
CC1(C)C=Cc2cc(/C(N)=N/OC(=O)Nc3ccc(Cl)cc3Cl)ccc2O1 | -0.61
Cc1nn(C)c(NCCSCc2c(Cl)cccc2Cl)c1[N+](=O)[O-] | 1.4
O=C(CCc1ccc(O)cc1)c1c(O)cc(O)cc1O | 3.6*
S=C(Nc1ccc(C2CCCCC2)cc1)N1CCSCC1 | -2.2
COC(=O)C(Cc1c[nH]c2ccccc12)NC(=O)OC(C)(C)C (centres undefined) | -0.07
Cc1cccc(OCC(O)Cn2cnc3ccccc32)c1 (centres undefined) | 3.7*
SMILES | Dicer inh
Cc1ccc(CNCCN2CCOCC2)s1 | -1.3
CCOC(=O)CN(C(=O)COc1nc(-c2ccccc2)cc(C)c1C#N)c1cccc(OC)c1 | 0.12
Cc1ccc(-c2cnc3c(-c4ccccc4)cnn3c2N)cc1 | 1.8
CN(C)CCCNC(=O)C(=O)Nc1ccccc1Oc1ccc(Cl)cc1Cl | 0.16
O=C(C1Sc2nnc(-c3ccccc3)n2NC1c1ccccc1)N1CCCC1 (centres undefined) | -0.08
CCN(CC)CCn1c(NCc2ccco2)nc2ccccc21 | 3.8*
CC(C)C(NC(=O)c1nccnc1C(=O)O)C(=O)O (centres undefined) | -4.1
COc1cc(C)c(C(C)C)cc1S(=O)(=O)NCCN1CCOCC1 | 0.62
COC(=O)c1sc(SC)c2c1CC(C)(C)C/C2=N/O | -0.85
CCOC(=O)N1CCc2c(sc3ncn(CC(C)=O)c(=O)c23)C1 | -1.1
CN(C)c1ccc(-c2nc3n(n2)C(c2ccc(F)cc2)C2=C(CC(C)(C)CC2=O)N3)cc1 (centres undefined) | 4.6*
Brc1cc2c(cc1Cn1c(-c3cncs3)nc3ccccc31)OCO2 | 4.3*
CCOC(=O)C1(C(=O)OCC)CCC(=NO)CC1 | 0.6
O=C(Nc1cnc2ccc(Cl)cn2c1=O)c1ccccc1 | -0.13
OC(CNCc1ccc(C(F)(F)F)cc1)Cn1ccc(C(F)(F)F)n1 (centres undefined) | -0.21
COc1cccc(C2/C(=C(\O)c3ccc(Br)cc3)C(=O)C(=O)N2CCCn2ccnc2)c1 (centres undefined) | -0.33
CCc1ccc2nc(NC3=NCN(Cc4ccc(OC)cc4)CN3)nc(C)c2c1 | 2.2
Nc1ccccc1SCC(=O)Nc1cccc2nsnc12 | -2.1
O=C(CCc1nc(-c2ccc(Cl)cc2)no1)NNC(=S)NCCc1ccccc1 | -0.17
CSc1sc(NC(=O)Nc2ccc(Cl)cc2)cc1S(=O)(=O)C(C)C | 3.9*
Cn1cc(Br)c(-c2cccc(NS(=O)(=O)c3ccc(Cl)cc3)c2)n1 | 0.02
